The values below come from PubChem BioAssay (EPA / NIEHS).

A word on the AC50: it is the midpoint of the concentration-response curve, whichever way the signal moves.

Conditions in all cases: mRNA level, 48 h; actives raise or lower the signal
Read-out in test [1]: JUN Transcription Factor, JUN (gene 3725)
Nature of the test: LTEA_HepaRG_JUN: Life Technologies and Expression Analysis (LTEA) Assay for JUN Transcription Factor using HepaRG (AID 2283513). The procedure, abridged:
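mRNA measured by TaqMan qRT-PCR after 48 h chemical exposure of HepaRG cultures; normalization to three housekeeping genes. Duplicate eight-point half-log curves from 100 uM in 0.5% DMSO; gain or loss fitted against DMSO baseline.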

Read-out in test [2]: Lipase C (LIPC), LIPC (gene 3990)
Nature of the test: LTEA_HepaRG_LIPC: Life Technologies and Expression Analysis (LTEA) Assay for Lipase C (LIPC) using HepaRG (AID 2283514). The procedure, abridged:
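In this multiplexed gene-expression screen, human HepaRG cultures received test chemicals for 48 h across eight concentrations with 100 uM highest, in duplicate. Values reflect LIPC mRNA induction or suppression versus DMSO vehicle, from normalized qRT-PCR.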

Read-out in test [3]: Lipoprotein lipase (LPL), LPL (gene 4023)
Nature of the test: LTEA_HepaRG_LPL: Life Technologies and Expression Analysis (LTEA) Assay for Lipoprotein lipase (LPL) using HepaRG (AID 2283515). Summed up:
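Concentration-response testing used half-log steps from 100 uM in 0.5% DMSO on human HepaRG cells, 48 h, duplicate wells. Phenobarbital 1 mM served as induction control; LPL mRNA was normalized to ACTB, GAPDH, POLR2A.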

Read-out in test [4]: MicroRNA 122 (MIR122), gene 406906
Nature of the test: LTEA_HepaRG_MIR122: Life Technologies and Expression Analysis (LTEA) Assay for MicroRNA 122 (MIR122) using HepaRG (AID 2283516). Also: the transcript read is the microRNA miR-122. The procedure, abridged: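 Expression measured by microfluidic qRT-PCR with three housekeeping genes for normalisation, after 48 h treatment of HepaRG cultures. Eight concentrations (top 100 uM, half-log steps, 0.5% DMSO vehicle) in duplicate; gain or loss fitted relative to vehicle.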

Read-out in test [5]: matrix metalloproteinase-10 (MMP10), MMP10 (gene 4319)
Nature of the test: LTEA_HepaRG_MMP10: Life Technologies and Expression Analysis (LTEA) Assay for matrix metalloproteinase-10 (MMP10) using HepaRG (AID 2283517). The procedure, abridged:
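In differentiated HepaRG cultures kept in 0.5% DMSO, test chemicals act for 48 h over an eight-point range with a top dose of 100 uM. Expression is then quantified by TaqMan RT-PCR against ACTB, GAPDH and POLR2A.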

Read-out in the next test: MYC, MYC (gene 4609)
Nature of the test: LTEA_HepaRG_MYC: Life Technologies and Expression Analysis (LTEA) Assay for MYC using HepaRG (AID 2283518). Summed up:
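MYC transcript changes, up or down relative to 0.5% DMSO, from TaqMan qRT-PCR normalized to three housekeeping genes. Human HepaRG cultures received chemicals for 48 h at eight half-log concentrations up to 100 uM, in duplicate.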

Read-out in test [6]: matrix metalloproteinase-3 (MMP3), MMP3 (gene 4314)
Nature of the test: LTEA_HepaRG_MMP3: Life Technologies and Expression Analysis (LTEA) Assay for matrix metalloproteinase-3 (MMP3) using HepaRG (AID 2283519). Summed up:
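Human liver HepaRG cultures received chemicals (top concentration 100 uM, 0.5% DMSO) for 48 h in duplicate. MMP3 mRNA induction or loss was then assessed via TaqMan qRT-PCR with housekeeping-gene normalisation.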

Read-out in test [7]: Paternally Expressed 10 (PEG10), PEG10 (gene 23089)
Nature of the test: LTEA_HepaRG_PEG10: Life Technologies and Expression Analysis (LTEA) Assay for Paternally Expressed 10 (PEG10) using HepaRG (AID 2283520).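 Also: PEG10 transcript by qRT-PCR normalised to ACTB GAPDH and POLR2A.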 The procedure, abridged:
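PEG10 transcript measured by Fluidigm qRT-PCR, normalized to three housekeeping genes, in HepaRG cells treated 48 h (highest 100 uM, half-log steps, 0.5% DMSO vehicle). Cells plated 48 h before switching to serum-free induction medium.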

Read-out in test [8]: Nuclear factor NF-kappa-B p105 subunit (Homo sapiens) (UniProt P19838)
Nature of the test: LTEA_HepaRG_NFKB1: Life Technologies and Expression Analysis (LTEA) Assay for Nuclear Factor Kappa B Subunit 1 (NFKB1) using HepaRG (AID 2283521).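 Also: TaqMan qRT-PCR transcript normalised to ACTB GAPDH and POLR2A housekeeping genes.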 Summed up:
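Differentiated human HepaRG cells in serum-free induction medium with 0.5% DMSO were exposed for 48 h to eight half-log concentrations, top 100 uM, in duplicate. NFKB1 mRNA measured by Fluidigm TaqMan qRT-PCR, normalised to ACTB, GAPDH and POLR2A; bidirectional fit versus DMSO.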

Read-out in test [9]: Protein phosphatase 2A (PPP2R4), PTPA (gene 5524)
Nature of the test: LTEA_HepaRG_PPP2R4: Life Technologies and Expression Analysis (LTEA) Assay for Protein phosphatase 2A (PPP2R4) using HepaRG (AID 2283522). Summed up:
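Expression was quantified by Fluidigm qRT-PCR normalised to three housekeeping genes after 48 h treatment. Human HepaRG cells received an 8-point series from 100 µM downward by half-logs, in duplicate with 0.5% DMSO vehicle and 1 mM phenobarbital as induction control.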

Read-out in test [10]: Phosphatase and tensin (PTEN), PTEN (gene 5728)
Nature of the test: LTEA_HepaRG_PTEN: Life Technologies and Expression Analysis (LTEA) Assay for Phosphatase and tensin (PTEN) using HepaRG (AID 2283523). The procedure, abridged: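 Expression of PTEN is quantified in the human liver line HepaRG following two days of dosing (top concentration 100 uM, half-log dilutions, 0.5% DMSO). Values derive from bidirectional curve fitting relative to DMSO controls.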

Read-out in test [11]: solute carrier (SLC22A1), SLC22A1 (gene 6580)
Nature of the test: LTEA_HepaRG_SLC22A1: Life Technologies and Expression Analysis (LTEA) Assay for solute carrier (SLC22A1) using HepaRG (AID 2283524).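 Also: TaqMan qRT-PCR normalized to ACTB GAPDH and POLR2A housekeeping genes.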 Summed up:
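Transcript induction or suppression of SLC22A1 in human HepaRG cultures is scored after 48 h chemical treatment, with DMSO (0.5%) as baseline for bidirectional fitting. Concentrations span eight half-log points topping at 100 uM.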

Read-out in test [12]: Pyruvate Dehydrogenase Kinase 4 (PDK4), PDK4 (gene 5166)
Nature of the test: LTEA_HepaRG_PDK4: Life Technologies and Expression Analysis (LTEA) Assay for Pyruvate Dehydrogenase Kinase 4 (PDK4) using HepaRG (AID 2283525). Summed up:
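Eight-point, half-log concentration series (max 100 uM, 0.5% DMSO) applied to differentiated HepaRG cells for 48 h in duplicate. Endpoint: PDK4 mRNA induction or repression by qRT-PCR against DMSO baseline.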

Read-out in test [13]: NAD(P)H dehydrogenase [quinone] 1 (NQO1), NQO1 (gene 1728)
Nature of the test: LTEA_HepaRG_NQO1: Life Technologies and Expression Analysis (LTEA) Assay for NAD(P)H dehydrogenase [quinone] 1 (NQO1) using HepaRG (AID 2283526). Summed up: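 NQO1 transcript induction or loss measured by TaqMan qRT-PCR, referenced to three housekeeping genes and fitted bidirectionally against 0.5% DMSO. HepaRG cultures exposed 48 h, duplicate, eight-point half-log series, top 100 uM.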

Read-out in test [14]: Nuclear factor erythroid 2-related factor 2 (Homo sapiens) (UniProt Q16236)
Nature of the test: LTEA_HepaRG_NFE2L2: Life Technologies and Expression Analysis (LTEA) Assay for Nuclear factor erythroid 2-related factor 2 (NFE2L2) Transcription Factor using HepaRG (AID 2283527).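 As to outcome: TaqMan qRT-PCR transcript level normalised to ACTB GAPDH and POLR2A housekeeping genes.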 The procedure, abridged: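 Human liver HepaRG line treated in duplicate for 48 h with an eight-point series topping at 100 uM. Gene expression of NFE2L2 by qRT-PCR, bidirectionally fitted against the vehicle control.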

Read-out in test [15]: succinate dehydrogenase complex iron sulfur subunit B (SDHB), SDHB (gene 6390)
Nature of the test: LTEA_HepaRG_SDHB: Life Technologies and Expression Analysis (LTEA) Assay for succinate dehydrogenase complex iron sulfur subunit B (SDHB) using HepaRG (AID 2283528). The procedure, abridged: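 HepaRG cells (~100,000/well, plated 48 h) exposed in duplicate for 48 h in serum-free induction medium to 8-point half-log series from 100 uM in 0.5% DMSO; mRNA by qRT-PCR normalised to ACTB, GAPDH, POLR2A; bidirectional fit versus DMSO.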

Read-out in test [16]: Signal transducer and activator of transcription 3 (Homo sapiens) (UniProt P40763)
Nature of the test: LTEA_HepaRG_STAT3: Life Technologies and Expression Analysis (LTEA) Assay for Signal transducer and activator of transcription (STAT3) using HepaRG (AID 2283529). Summed up: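 In this transcriptional endpoint, HepaRG cultures receive test chemicals at up to 100 uM for 48 h, tested in duplicate. STAT3 mRNA is normalized to ACTB, GAPDH and POLR2A.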

Read-out in test [17]: solute carrier (SLCO1B1), SLCO1B1 (gene 10599)
Nature of the test: LTEA_HepaRG_SLCO1B1: Life Technologies and Expression Analysis (LTEA) Assay for solute carrier (SLCO1B1) using HepaRG (AID 2283530). Summed up: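 SLCO1B1 transcript levels were quantified by TaqMan qRT-PCR using three housekeeping genes for normalization. This followed 48 h chemical exposure (100 uM top, half-log, 8 points, 0.5% DMSO) of HepaRG liver cells, with gain or loss fitted relative to DMSO.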

Read-out in test [18]: sulfotransferase 2A1 (SULT2A1), SULT2A1 (gene 6822)
Nature of the test: LTEA_HepaRG_SULT2A1: Life Technologies and Expression Analysis (LTEA) Assay for sulfotransferase 2A1 (SULT2A1) using HepaRG (AID 2283531). The procedure, abridged: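 Expression change of SULT2A1, by qRT-PCR with three housekeeping-gene normalization, was scored bidirectionally versus DMSO. Cells: differentiated HepaRG, dosed in duplicate for 48 h across 8 points, highest 100 µM, half-log dilution, 0.5% DMSO.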

Read-out in test [19]: Transforming Growth Factor (TGFA), TGFA (gene 7039)
Nature of the test: LTEA_HepaRG_TGFA: Life Technologies and Expression Analysis (LTEA) Assay for Transforming Growth Factor (TGFA) using HepaRG (AID 2283532). Summed up: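 Gene expression of TGFA was quantified by qRT-PCR after human HepaRG cells were treated for 48 h with test chemicals (eight concentrations, highest 100 uM, 0.5% DMSO). Activity in either direction was fitted relative to DMSO.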

Active and inactive are the calls of the source. The calls were made as follows: active = hit-call score of the fitted dose curve at least 0.9, where 1 is the maximum; inactive = score below 0.9.

Nuclear factor erythroid 2-related factor 2 (Homo sapiens), sequence (Q16236 whole entry, looked up): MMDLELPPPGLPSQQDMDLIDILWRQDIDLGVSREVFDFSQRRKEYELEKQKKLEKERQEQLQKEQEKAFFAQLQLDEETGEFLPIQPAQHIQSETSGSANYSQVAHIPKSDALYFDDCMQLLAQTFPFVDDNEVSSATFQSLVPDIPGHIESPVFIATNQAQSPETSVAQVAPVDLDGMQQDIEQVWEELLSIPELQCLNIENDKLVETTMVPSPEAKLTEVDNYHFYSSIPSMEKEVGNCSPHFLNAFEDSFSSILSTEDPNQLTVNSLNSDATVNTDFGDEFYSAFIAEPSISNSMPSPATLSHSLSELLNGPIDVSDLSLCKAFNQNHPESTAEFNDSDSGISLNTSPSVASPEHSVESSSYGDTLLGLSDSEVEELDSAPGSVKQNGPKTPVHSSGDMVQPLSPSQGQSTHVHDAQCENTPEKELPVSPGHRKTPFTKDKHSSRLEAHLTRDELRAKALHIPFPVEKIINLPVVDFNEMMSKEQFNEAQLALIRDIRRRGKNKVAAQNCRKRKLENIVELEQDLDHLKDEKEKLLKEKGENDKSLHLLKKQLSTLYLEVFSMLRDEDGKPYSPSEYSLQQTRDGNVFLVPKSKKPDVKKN
Signal transducer and activator of transcription 3 (Homo sapiens), sequence (P40763 whole entry, looked up): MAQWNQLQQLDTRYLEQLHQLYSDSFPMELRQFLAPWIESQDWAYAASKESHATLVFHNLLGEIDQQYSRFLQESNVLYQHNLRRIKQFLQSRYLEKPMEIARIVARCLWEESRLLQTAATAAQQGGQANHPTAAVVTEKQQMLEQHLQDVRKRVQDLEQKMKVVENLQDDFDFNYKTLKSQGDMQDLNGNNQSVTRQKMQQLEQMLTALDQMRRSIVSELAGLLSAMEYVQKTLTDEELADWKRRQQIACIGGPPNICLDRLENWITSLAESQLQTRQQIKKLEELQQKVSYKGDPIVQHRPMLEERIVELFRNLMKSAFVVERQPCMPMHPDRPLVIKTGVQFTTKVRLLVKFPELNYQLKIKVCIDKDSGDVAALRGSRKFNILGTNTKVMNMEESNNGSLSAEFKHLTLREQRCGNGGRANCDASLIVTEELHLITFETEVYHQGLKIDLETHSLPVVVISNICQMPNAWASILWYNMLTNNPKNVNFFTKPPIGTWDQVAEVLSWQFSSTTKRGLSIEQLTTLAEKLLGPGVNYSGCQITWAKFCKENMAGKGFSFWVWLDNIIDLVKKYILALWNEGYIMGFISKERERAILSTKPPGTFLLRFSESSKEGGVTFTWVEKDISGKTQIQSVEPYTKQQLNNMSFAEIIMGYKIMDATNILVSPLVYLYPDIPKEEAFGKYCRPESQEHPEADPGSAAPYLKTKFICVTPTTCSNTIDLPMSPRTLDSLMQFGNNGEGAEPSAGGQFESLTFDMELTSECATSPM
Nuclear factor NF-kappa-B p105 subunit (Homo sapiens), sequence (P19838 whole entry, looked up): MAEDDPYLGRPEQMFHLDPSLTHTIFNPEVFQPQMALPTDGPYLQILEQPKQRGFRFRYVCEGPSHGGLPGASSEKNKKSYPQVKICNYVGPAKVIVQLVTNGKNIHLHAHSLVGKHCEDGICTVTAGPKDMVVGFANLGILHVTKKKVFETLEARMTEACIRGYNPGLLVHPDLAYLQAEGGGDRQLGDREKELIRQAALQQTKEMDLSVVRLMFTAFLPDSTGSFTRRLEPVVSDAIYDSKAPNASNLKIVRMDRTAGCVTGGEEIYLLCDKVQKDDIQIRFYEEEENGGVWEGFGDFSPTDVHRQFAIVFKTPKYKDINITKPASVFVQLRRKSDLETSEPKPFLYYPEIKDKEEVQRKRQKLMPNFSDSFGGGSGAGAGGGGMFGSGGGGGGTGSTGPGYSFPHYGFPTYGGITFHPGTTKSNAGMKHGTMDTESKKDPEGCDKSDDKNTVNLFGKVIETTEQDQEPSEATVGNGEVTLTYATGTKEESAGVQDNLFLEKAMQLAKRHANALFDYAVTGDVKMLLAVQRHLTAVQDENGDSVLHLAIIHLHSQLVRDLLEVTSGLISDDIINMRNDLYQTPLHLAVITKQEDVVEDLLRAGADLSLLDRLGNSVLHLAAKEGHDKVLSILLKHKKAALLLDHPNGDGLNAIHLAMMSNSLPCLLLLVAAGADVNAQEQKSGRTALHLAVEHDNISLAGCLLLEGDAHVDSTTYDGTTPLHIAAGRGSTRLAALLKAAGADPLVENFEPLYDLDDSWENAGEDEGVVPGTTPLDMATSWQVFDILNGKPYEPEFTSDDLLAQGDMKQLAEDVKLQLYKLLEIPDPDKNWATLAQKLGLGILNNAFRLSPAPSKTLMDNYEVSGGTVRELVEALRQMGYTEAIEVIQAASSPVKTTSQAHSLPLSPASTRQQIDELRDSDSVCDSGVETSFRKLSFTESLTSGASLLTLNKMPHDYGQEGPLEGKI

Regarding `CC(C)N(C(=O)COc1nnc(C(F)(F)F)s1)c1ccc(F)cc1`, the outcome was “inactive” in test [1]; “inactive” in test [2]; “inactive” in [3]; “inactive” in test [4]; “inactive” in test [5]; “inactive” in the test with MYC, MYC (gene 4609). Moreover, the call in [6], in test [8], in test [10], in test [12], in test [13] and in test [14] was inactive. Further, the call in test [15], in test [16], in test [17] and in test [19] was inactive. In addition, the AC50 was 22.2 µM (active) in test [7], 31.4 µM (active) in [9], 39.5 µM (active) in [11] and 13.8 µM (active) in test [18].
Consider `CC1(c2ccc(Oc3ccccc3)cc2)OC(=O)N(Nc2ccccc2)C1=O` (stereo not drawn), for which the AC50 in test [1] was 33.5 µM (active); in test [2], 21.5 µM (active); in test [3], 12.3 µM (active); in test [4], 10.6 µM (active); in test [5], 26.1 µM (active); with MYC, MYC (gene 4609) it was 10.2 µM (active). Further, the AC50 in [6] was 10.6 µM (active); in test [7] it was 6.47 µM (active); in test [9] it was 12.1 µM (active); in [11], 13.5 µM (active); in test [12], 32.1 µM (active); in test [13], 50.2 µM (active). For the same molecule, the AC50 in test [14] was 23 µM (active); in [16] it was 50.2 µM (active); in test [17], 30.6 µM (active); in test [18] it was 32.5 µM (active); in [19], 8.82 µM (active). In addition, the molecule was classed as inactive in test [10] and in [15].
With `Clc1ccccc1-c1nnc(-c2ccccc2Cl)nn1`, the outcome in [1] is “inactive”; in test [2], “inactive”; in [3], “inactive”; in [4], “inactive”; in test [5] it was “inactive”; in the test with MYC, MYC (gene 4609), “inactive”. For the same molecule, the call in [6], in test [9], in [10], in test [12], in test [13] and in [14] was inactive. In addition, the outcome in test [15], in test [16], in test [17], in [18] and in test [19] was inactive. In addition, the concentration at half-maximal activity (AC50) was 30.7 µM (active) in test [7] and 50 µM (active) in test [11].
